In the library only some 6.5% were active in any assay of this set; here they are far more common.
HepG2 tox: HepG2 cytotoxicity, counter-screen for TGF-b inhibitors | HepG2 CAGA-GFP viability, ATP luminescence, 18 h | Potency, µM (top dose mostly 46.1 µM), for inactives: at the highest dose activity change, negative = cytotoxicity, most hits filed as cytotoxic | 410,000 tested, 0.76% active; also: potency is read from the fitted curve at half-maximal effect
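HepG2 CAGA-GFP cells (1000/well, DMEM with 1% FBS) received compound, then TGF-beta at 500 pg/mL final, and were incubated 18 hours at 37 degrees C. Viability was read by CellTiter-Glo luminescence. Media-only wells were set as complete cell-killing and DMSO as no toxicity.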
TGFb inhibitor: inhibitors of TGF-b signaling. HepG2 CAGA-GFP TGF-b/SMAD3 reporter, GFP fluorescence, 18 h; TGF-beta stimulated, 500 pg/mL final. Potency, µM (top dose mostly 46.1 µM), without a hit: at the highest dose activity, negative = inhibition, most hits filed as inhibitors. 410,000 tested, 1.2% active; also: potency is read from the fitted curve at half-maximal effect; % is scaled to controls: 0 for no effect and ±100 for the full control effect; nearly all actives have a fitted effect of over 65% in size
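Read-out: total well GFP (ex488/em500-530) summed from mean per-cell fluorescence. Cells: HEPG2 CAGA-GFP, 1% FBS DMEM, 18 h at 37 degrees C with 500 pg/mL final TGF-beta. Unstimulated wells served as the full-inhibition control; stimulated DMSO wells = 0%.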
HT1080 IDH1KD tx: kills HT-1080 cells with IDH1 knockdown. HT-1080 IDH1 knockdown viability, ATP luminescence, 48 h. 360,000 tested, 2% active. Potency, µM (highest dose often 46.1 µM), for inactives: at the top dose activity, negative = toxicity, actives largely listed as cytotoxic;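 also: potency is read from the fitted curve at half-maximal effect; 0% = DMSO wells and -100% = cell-free medium wells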
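Knockdown cells (IDH1KD HT-1080) received compounds 2 h after plating at 750 cells/well and were kept 48 h at 37 °C in 5% FBS RPMI. A CellTiter-Glo luminescence read gave % activity for curve fitting.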
Giardia killer: Giardia lamblia killing | Giardia lamblia trophozoite viability | 340,000 tested, 0.15% active | activity change, % at 7.66 µM, hits read low; in the data active = activity change below about -80%; inconclusive = between about -30% and that limit;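 also: parasites exposed to compound for two days anaerobically before the ATP read; % is scaled to controls: 0 for no effect and ±100 for the full control effect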
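Anaerobic 48 hrs incubation at 37 deg C of 100 trophozoites/well with test compounds; ATPLite 1-Step luminescence, 15-30 min RT, reports cellular ATP as viability.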
HT1080-NT tox: kills 2HG-producing HT-1080-NT fibrosarcoma cells; 360,000 tested, 1.6% active; Potency, µM (top dose mostly 46.1 µM), without a hit: top-dose activity, negative = less viability, hits mostly cytotoxic; HT-1080-NT fibrosarcoma viability, CellTiter-Glo ATP luminescence, 48 h; AID 686970;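 also: NT is the 2HG producing partner of a matched IDH1 knockdown line; potency is read from the fitted curve at half-maximal effect; 0% = DMSO-treated cells and -100% = media-only wells without cells; nearly all actives have a fitted effect of over 55% in size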
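Read-out is CellTiter-Glo luminescence after 10 minutes at room temperature, following 48 hours' compound treatment of HT-1080-NT cells (750 cells/well, RPMI, 5% FBS, 37 degrees C).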
IL1B secr inh: inhibitors of inflammasome signaling (IL-1 beta secretion); activity change, % at 57.5 µM; 360,000 tested, 4.7% active; THP-1 LPS/ATP IL-1B secretion, AlphaLISA, 16 h; hits give low values; in the data active = activity change below about -50%; inconclusive = mostly about -30% to -49%; also: % is scaled to controls: 0 for no effect and ±100 for the full control effect
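THP-1 cells pretreated 1 hr with compounds (up to 57.5 uM final), then stimulated with LPS (250 ng/mL final) plus ATP (1.25 mM final); secreted IL-1B measured by AlphaLISA after 16 hr, decreased signal indicating inhibition.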
* marks the source's active call; other numbers are inactive results; ? = inconclusive; / = no result given; ! = a repeat was not active; [ ] = another dose, or the depositor's remark. Unless noted, calls follow the shape of the dose curve; as a rule, active = well fitted curve in the direction sought with a large enough effect; inconclusive = small, poorly fitted or top-dose-only effect, or another doubt; inactive = no such curve, though single readings can be large; an effect the other way counts as inactive or inconclusive.

SMILES	HepG2 tox	TGFb inhibitor	HT1080 IDH1KD tx	Giardia killer	HT1080-NT tox	IL1B secr inh
COc1ccccc1/C=C/C(=O)NC(=S)NCC1CCCO1 (stereo unspecified)	-11%	0%	0%	7	3%	-62*
COc1ccc(Oc2c(C=O)c3ccccc3n2C)cc1	-14%	-6%	-18%	-7	-17%	?
CC(Cc1ccccc1)NC(=O)CN1C(=O)c2ccccc2S1(=O)=O (stereo unspecified)	-7%	9%	4%	-10	8%	11
O=C(CN1C(=O)CSc2ccc(S(=O)(=O)N3CCOCC3)cc21)NCCCN1CCCCC1	2%	2%	7%	6	5%	12
CC(C)(C#CCN1CCCCC1)OCCOC(c1ccccc1)c1ccccc1	-24%	?	?	1	?	-61*
CC(NC(=O)COC(=O)C1CC1C)c1ccccc1 (stereo unspecified)	13%	1%	13%	-7	18%	-11
O=C(CCc1nc2ccccc2c(=O)[nH]1)NCc1cccc(Cl)c1	-24%	6%	?	-3	21µM*	44
CCOC(=O)c1c(C)oc2ncnc(N3CCN(c4cccc(Cl)c4)CC3)c12	-46%	11µM*	/	/	/	/
Cc1ccc2[nH]cc(CCNC(=O)/C=C/c3ccco3)c2c1	-10%	0%	-29%	19	-19%	-10
COc1ccc(CN(CCC#N)CCC2(c3ccccc3)CC(C)N(C)CC2C)cc1OC (stereo unspecified)	-11%	1%	-16%	45	-7%	-20
Cc1cccn2c(=O)c(C=Nc3ccccc3)c(NCCO)nc12	3%	-6%	5%	5	0%	24
CCOC(=O)CCCc1ccc(/C(C)=N/NC(N)=S)cc1	-7%	-1%	?	-12	16µM*	-2
CC(C)(C)c1cc(C(=O)CCN2CCOCC2)cc(C(C)(C)C)c1O	-78%	?	?	-5	?	-101*
O=C(c1cccc(C(F)(F)F)c1)C1CCCN(Cc2cccn2-c2ccccn2)C1 (stereo unspecified)	-30%	?	?	-5	?	-91*
O=S(=O)(Nc1ccc(OC(F)(F)F)cc1)c1ccc(N2CCCCS2(=O)=O)cc1	-3%	?	/	/	/	/
Cc1ccc(C(=O)NC(=S)N2CCN(C)CC2)cc1	10µM*	-1%	-3%	?	-7%	22
CN(Cc1c(C(=O)N/N=C/c2ccccc2F)nnn1-c1nonc1N)c1ccccc1	-37%	?	-10%	17	0%	-18
CN(C)C(=O)COc1ccc(C(=O)/C=C/c2cccnc2)cc1	-11%	?	?	23	?	-101*
Cc1[nH]n(-c2ccccc2)c(=O)c1Sc1ccc(Cl)cc1	-26%	0%	0%	1	-10%	24
CN(C)c1cc(N/N=C\c2ccccc2)nc(N(C)C)n1	-50%	?	-21%	-8	-16%	-96*
CCOC(=O)C1(Cc2ccccc2)CCN(Cc2cccc3c2OCO3)CC1	-15%	-12%	3%	-23	-3%	-53*
COc1ccc(S(=O)(=O)N(CCc2ccccc2)CC(=O)Nc2cccc(OC)c2)cc1	-16%	-22%	/	/	/	/
COc1cc(CCCN2C(=O)C(=O)NC[C@@H]2c2ccccc2)cc(OC)c1OC	-2%	?	13%	13	17%	4
Cc1ccc(NC(CNS(=O)(=O)c2ccc(Cl)cc2)c2ccccc2)cc1 (stereo unspecified)	-83%	?	?	0	?	?
CN(Cc1nc(Cc2ccccc2F)no1)Cc1cccc2ncccc12	-1%	-20%	-30%	2	-28%	-108*
SMILES	HepG2 tox	TGFb inhibitor	HT1080 IDH1KD tx	Giardia killer	HT1080-NT tox	IL1B secr inh
CCC1CCCCN1C(=O)c1ccc([N+](=O)[O-])o1 (stereo unspecified)	-16%	-9%	-3%	-97*	-20%	-20
O=C1c2ccccc2C(=O)N1CCc1csc(NNc2nc(CCN3C(=O)c4ccccc4C3=O)cs2)n1	2%	-6%	0%	-10	6%	-18
Cc1cc(C)c(C(=O)OCCNC(=O)c2cccnc2)cc1C	-8%	-11%	-2%	-4	-3%	15
C=CCNC(=O)c1c(N)n(-c2cccc(S(N)(=O)=O)c2)c2nc3ccccc3nc12	-8%	?	?	24	?	-59*
CCOCC(=O)Nc1ccc([N+](=O)[O-])cc1OC	-13%	5%	-4%	0	-7%	-62*
Cc1ccc(-c2cc(C(=O)NCc3ccccc3Cl)c3ccccc3n2)cc1C	-17%	-2%	/	/	/	/
O=C1OCCN1C(=O)[C@H]1[C@H](c2ccc([N+](=O)[O-])cc2)C(c2ccc(F)cc2)=NN1c1ccccc1	-37%	?	-28%	-25	-14%	-51*
O=C(NN1C(=O)NC2(CCCCC2)C1=O)c1cc2cc(Cl)ccc2o1	2%	-1%	11%	22	8%	0
COC(=O)[C@@]12C[C@@H](CC(=O)NCc3ccccc3)C(=O)N(Cc3ccccc3)C1=CCC(C)(C)C2	/	/	-21%	/	?	-60*
COc1ccc(-c2nc3c(Cl)cc(C(F)(F)F)cn3c2Cc2cccc(Cl)c2)cc1OC	/	/	?	/	?	-18
COc1ccc(NC(=O)c2c(C)oc3ccc(O)c(CN4CCCC(C)C4)c23)cc1Cl (stereo unspecified)	11µM*	/	/	/	/	/
CCc1cccc(CC)c1NC(=S)/C(=C(\[O-])c1ccc(Cl)s1)[n+]1ccccc1	-32%	?	-19%	-8	-18%	-29
CC(C)(C)n1nc(Cc2cccc3ccccc23)c2c(N)ncnc21	-19%	14µM*	/	?	/	/
COC(=O)c1cccc(NC(=O)c2ccco2)c1	-10%	-3%	4%	2	23%	-5
Cc1ccc(-c2ccc(/C=C3\SC(N4CCOCC4)=NC3=O)o2)cc1	-29%	2%	8.2µM*	3	9.2µM*	-95*
CC(=O)C(=Cc1cc(C)n(-c2ccccc2)c1C)C(C)=O	21%	?	-6%	-3	-12%	-9

Bioassay records: PubChem BioAssay, National Center for Advancing Translational Sciences (NCATS)
